Screening data: PubChem BioAssay, National Center for Advancing Translational Sciences (NCATS)
ERK EGF inh: inhibitors of EGF-stimulated ERK signaling pathway | HEK293-V1b, EGF-stimulated phospho-ERK AlphaScreen | Potency, µM (series often up to 11.5 µM), usual class: inhibitors | hit rate 0.41% among 130,000 | AID 1454; active means well fitted inhibition curve with a large enough effect; further: nearly all actives have a fitted effect of over 55% in size
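In this qHTS, HEK293 cells with stable type-1 vasopressin (V1b) receptor were exposed to compound at 37C for 30 min, stimulated 5 min with EGF at 25 nM, lysed, and probed for phospho-ERK by AlphaScreen.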
Of the large screens only hits and unclear results are named; the others gave an inactive call. Many of the other results were omitted from the sample, so hits are more common in it than they were.

O=C(NCc1ccccn1)c1cc(-c2ccc(Cl)cc2)nc2ccccc12	none
O=C(Nc1ccc2cn[nH]c2c1)c1c(Cl)cccc1Cl	none
CCN1/C(=C\C=C(C(C)=O)C(C)=O)Sc2ccccc21	none
COc1ccccc1CNc1ncnc2cc(Cl)ccc12	none
O=c1c(O)c(-c2ccc(O)c(O)c2)oc2ccccc12	none
CCCC[C@@H]1C[C@H]1C(NC(=O)c1ccco1)c1ccccc1 (stereo not given in full)	none
COC(=O)[C@H](Cc1ccccc1)NC(=O)O[C@@H]1C(=O)c2ccc(OC)cc2O[C@H]1c1ccc2c(c1)OCO2	none
COc1ccccc1N1CCN(/N=C/C=C/c2ccccc2[N+](=O)[O-])CC1	ERK EGF inh 20µM
COC1=C(Nc2ccc(C)cc2)C(=O)c2ccccc2C1=O	ERK EGF inh 11.2µM
COC(=O)[C@@H](NC(=O)O[C@H]1C(=O)c2cc(OC)ccc2O[C@@H]1c1ccc(OC)c(Br)c1)C(C)C	none
CCc1cc[n+](C2=C([O-])c3ccccc3C(=O)/C2=N\S(=O)(=O)c2cccs2)cc1	none
CN(C)c1ccc(C(=O)OCC(=O)NC2CCCCCC2)cc1	none
O=S(=O)(Nc1nc2ccccc2nc1N1CCN(c2ccccc2)CC1)c1ccc(F)cc1	none
Cc1cccc2sc(NNC(=O)c3cc(-c4cccs4)nc4ccccc34)nc12	ERK EGF inh 12.6µM
CN(C(=O)c1ccccc1C(=O)OCC(=O)NC(=O)NC(C)(C)C)C1CCCCC1	none
COc1ccc2c(c1)C(=O)[C@H](OC(=O)NCc1ccco1)[C@@H](c1ccc(OC)c(Br)c1)O2	none
CN(C)c1ccc(/C=C/C#N)cc1	none
COC(=O)/C(=C\C(=O)c1ccc([N+](=O)[O-])cc1)Nc1ccc(OC)cc1	ERK EGF inh 13µM
CCCCC/C=C\C/C=C\C/C=C\C/C=C\CCCCCC(N)=O	none
CC(C)CC1NC(=O)C(CCCN)NC(=O)C(C(C)C)NC(=O)C2CCCN2C(=O)C(Cc2ccccc2)NC(=O)C(CC(C)C)NC(=O)C(CCCN)NC(=O)C(C(C)C)NC(=O)C2CCCN2C(=O)C(Cc2ccccc2)NC1=O (stereo not given)	ERK EGF inh 3.55µM
CC(=O)Nc1ccc(Nc2ncnc3ccccc23)cc1	none
Cc1cc(C)c(NC(=S)NCC2CCN(C(C)c3ccccc3)C2)c(C)c1 (stereo not given)	none
Cc1cc2ccccn2c1C(=O)c1ccc([N+](=O)[O-])o1	ERK EGF inh 17.8µM
CC(C)=CCC1=C(O)c2ccccc2C(=O)C1=O	none
CCCCCCCCCCCCCCCCCCOC[C@H](COP(=O)([O-])OCC[N+](C)(C)C)OC(C)=O	none
CC(C)OCCCNC1=C(Cl)C(=O)c2ccccc2C1=O	ERK EGF inh 28.2µM
O=C(OCC1OC(OC(=O)c2cc(O)c(O)c(OC(=O)c3cc(O)c(O)c(O)c3)c2)[C@@H](OC(=O)c2cc(O)c(O)c(OC(=O)c3cc(O)c(O)c(O)c3)c2)C(OC(=O)c2cc(O)c(O)c(OC(=O)c3cc(O)c(O)c(O)c3)c2)C1OC(=O)c1cc(O)c(O)c(OC(=O)c2cc(O)c(O)c(O)c2)c1)c1cc(O)c(O)c(OC(=O)c2cc(O)c(O)c(O)c2)c1 (stereo not given in full)	ERK EGF inh 7.9µM
Cc1cc(C)c(Nc2cc(S(=O)(=O)O)c(N)c3c2C(=O)c2ccccc2C3=O)c(C)c1	ERK EGF inh 22µM
Cc1cn(C2OC(COC(=O)c3ccccc3)C(OC(=O)c3ccccc3)C2OC(=O)c2ccccc2)c(=O)[nH]c1=O (stereo not given)	none
COC(=O)c1cccc(Nc2nc(-c3cccnc3)nc3ccccc23)c1	none
CCC/C=C(\CCC)C(NC(=O)C(C)(C)C)c1ccc(C(=O)OC)cc1 (stereo not given)	none
CCCCCS(=O)(=O)CCCCCCCCCCn1c(-c2ccc(O)cc2)c(C)c2cc(O)ccc21	ERK EGF inh 14.1µM
CCc1cccc2nc3c(c([Si](C)(C)C)c12)Cn1c-3cccc1=O	none
O=C(Nc1ccc(C(=O)Nc2ccc(C(=O)Nc3ccc(S(=O)(=O)O)c4cc(S(=O)(=O)O)cc(S(=O)(=O)O)c34)cc2)cc1)Nc1ccc(C(=O)Nc2ccc(C(=O)Nc3ccc(S(=O)(=O)O)c4cc(S(=O)(=O)O)cc(S(=O)(=O)O)c34)cc2)cc1	none
O=C(Nc1ccc(N2CCOCC2)nc1)c1cccs1	none
O=C(/C=C/c1cccnc1)c1cc(F)ccc1O	none
CN(Cc1ccccc1)c1ccc(C(CC(N)=O)NC(=O)Cc2ccc(Br)cc2)cc1[N+](=O)[O-] (stereo not given)	ERK EGF inh 32µM
CCCCNc1nc(C)nc2c1nc(-c1ccccc1)n2CC1CCCN1CC (stereo not given)	none
O=C(/C=C/c1ccccc1)NC(=S)Nc1ccc(CN2CCOCC2)cc1	none
CC1(C)O[C@@H]2[C@@H](O1)C(c1ccccc1)(c1ccccc1)OP(=O)(O)OC2(c1ccccc1)c1ccccc1	none
CC(=O)N1CCC2(CCCN(Cc3cc(C(F)(F)F)cc(C(F)(F)F)c3)C2)CC1	none
O=C(N/N=C/c1ccccc1C(=O)O)c1ccc(COc2cccc3cccnc23)cc1	none
Cc1cccc(NC(c2ccc(C)s2)c2ccc3ccc(C)nc3c2O)n1 (stereo not given)	none
COc1ccc(-c2csc(NC3=NCCCCC3)n2)cc1	none
O=[N+]([O-])c1cc(-n2cccc2)ccc1N1CCOCC1	ERK EGF inh 28.2µM
C(=N\Nc1nc2ccccc2[nH]1)/c1cccc2nccnc12	none
CCOC(=O)CNC(=O)O[C@@H]1C(=O)c2cc(Br)ccc2O[C@H]1c1cccc(OC)c1	none
CCc1cccc(C)c1NC(=S)NCC1CCN(c2ccc(OC)cc2)C1 (stereo not given)	ERK EGF inh 10µM
O=C1NCCN1c1ncc([N+](=O)[O-])s1	none
Brc1ccc2c(c1)c1cc(Br)ccc1n2CC1CO1 (stereo not given)	none
COC(=O)N[C@@H](c1cccc(C)c1)C(C(C)=O)C(=O)OC (stereo not given in full)	none
CCc1ccccc1NC(=S)NCC1CCN(c2ccc(OC)cc2)C1 (stereo not given)	ERK EGF inh 14µM
CCOc1ccc(C(=O)NC2=NCCS2)cc1	none
CN(C)C(=O)c1ccc(-c2ccc3ncnc(NC4CCNCC4)c3c2)cc1	none
C=CCOC(=O)N[C@H](c1cccc(C(F)(F)F)c1)C(C(C)=O)C(C)=O	none
COC1=C(OC)C(=O)c2ccccc2C1=O	none
CC(C)[C@H](CO)Nc1nc(Nc2cccc(Cl)c2)c2ncn(C(C)C)c2n1	none
Cc1ccccc1NC(=S)NCC1CCC(CNC(=S)Nc2ccccc2C)CC1 (stereo not given)	none
FC(F)(F)c1ccccc1-c1ccc2ncnc(NC3CCNCC3)c2c1	none
COc1cccc([C@@H]2Oc3ccc(OC)cc3C(=O)[C@H]2OC(=O)NCc2ccco2)c1	none
Cc1nnc(SCc2nc3scc(-c4ccccc4)c3c(=O)[nH]2)s1	none
COc1cc(-c2ccc(N=Nc3ccc4c(S(=O)(=O)O)cc(S(=O)(=O)O)c(N)c4c3O)c(OC)c2)ccc1N=Nc1ccc2c(S(=O)(=O)O)cc(S(=O)(=O)O)c(N)c2c1O	none
CCCONC(=O)Nc1ccccc1[N+](=O)[O-]	none
